Assay outcomes as filed in PubChem.
Rows were chosen to be rich in hits. Some 7.1% of all compounds tested hit in one or more screens of this group.
MCF10A rereplic – DNA re-replication induction in MCF 10a cells. MCF 10A DNA re-replication, Hoechst nuclear intensity, 48 h. Potency, µM (titrated, usually from 46.1 µM), inactives show at the highest dose activity, positive = re-replication, usual class: activators. 350,000 tested, 2.9% active. AID 624296; also: % of control where 0% means no effect; nearly all actives have a fitted effect of over 50% in size
AT treatment – potential ataxia-telangiectasia treatment; F2112 A-T fibroblasts, KAP-1 phosphorylation AlphaLISA; neocarzinostatin DNA damage 30 min before lysis; Potency, µM (doses to about 57.5 µM), for the others: at the highest dose activation, hits mostly activators; AID 485349; 320,000 tested, 0.19% active; also: % of control where 0% means no effect; nearly all actives have a fitted effect of over 45% in size
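hTERT-immortalized A-T patient fibroblasts (F2112), 500 cells/well in OPTI-MEM, 1% FBS, got compounds for 60 min, then NCS for 30 min at 37C. Lysates were then assayed for phospho-KAP-1 by AlphaLISA (anti-pKAP1 donor, anti-KAP1 acceptor beads), 6 hr at 25C.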
ELG1 genotox – genotoxicity induction in ELG1-luciferase HEK293T cells; 330,000 tested, 1.3% active; HEK293T ELG1-luciferase reporter, luminescence, 16 h; Potency, µM (doses to about 46 µM), inactives show top-dose activity change, positive = activation, actives largely listed as activators; also: % of control where 0% means no effect; nearly all actives have a fitted effect of over 60% in size
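HEK293T cells expressing luciferase-tagged ELG1 were exposed to compound or DMSO vehicle for 16 hr at 37 °C and 5% CO2. Luciferase activity was then measured with ONE-Glo after 30 min at room temperature.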
ELG1 repair inh – blocks ELG1-dependent DNA repair in HEK293T cells | AID 504467 | Potency, µM (doses to about 46.1 µM), without a hit: at the top dose activity change, negative = inhibition, hits mostly inhibitors | 330,000 tested, 2.3% active | HEK293T ELG1-luciferase reporter, luminescence, 16 h; DNA damage induced by 5-fluorouridine; also: % is scaled to controls: 0 for no effect and ±100 for the full control effect; nearly all actives have a fitted effect of over 55% in size
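HEK293T cells expressing luciferase-tagged ELG1 (2,000/well) received 5-Fluorouridine plus compound or DMSO for 16 hr at 37 °C. Luciferase was read by ONE-Glo luminescence after 30 min at room temperature.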
p53 reactivator – re-activators of mutant p53. 320,000 tested, 0.063% active. H1299 p53-A138V BP100-luciferase reporter, luminescence, 24 h. Potency, µM (top dose mostly 92.2 µM), inactives show top-dose activity change, positive = activation, hits mostly activators; also: % of control where 0% means no effect; nearly all actives have a fitted effect of over 45% in size
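H1299 (p53-null), stable ts p53-A138V + BP100-Luc; 1000 cells/well, Opti-MEM/10% FBS; cpd 4 pt, 1:5; 24 h, 37 deg C, 5% CO2; detection reagent 10 min RT; luminescence.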
SW480 rereplic – inducers of DNA re-replication in SW480 colon cancer cells. SW480 DNA re-replication, Hoechst DNA content imaging, 48 h. 340,000 tested, 1.8% active. Potency, µM (titrated, usually from 46.1 µM), without a hit: at the top dose re-replication activation, usual class: activators; also: % of control where 0% means no effect; nearly all actives have a fitted effect of over 55% in size
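DNA re-replication was detected as more nuclei of elevated Hoechst intensity after 48 hr exposure to compound (23 nL pinned per well of 250 cells).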
The depositor's hits bear a star; u = inconclusive; x = no result shown; [ ] = dose if it differs, or a comment. Calls follow the shape of the dose curve; as a rule, active = well fitted curve in the direction sought with a large enough effect; inconclusive = small, poorly fitted or top-dose-only effect, or another doubt; inactive = no such curve, though single readings can be large; an effect the other way counts as inactive or inconclusive. Potency is read from the fitted curve at half-maximal effect.

SMILES | MCF10A rereplic | AT treatment | ELG1 genotox | ELG1 repair inh | p53 reactivator | SW480 rereplic
O=C(Nc1ccc(N2CCOCC2)cc1)c1cc(-c2ccncc2)nc2ccccc12 | -0.1% | -10.4% | -8.0% | u | -4.6% | 17.5%
Cc1cc(-c2ccccc2)n(-c2cc(N/N=C/c3ccccc3O)ncn2)n1 | 2.06µM* | -2.9% | -9.0% | u | 22.9% | u
Cc1ccc(C(=O)Cc2ccccc2)c(O)c1 | -31.2% | x | x | x | x | -8.5%
CC1=C(C(=O)OCc2ccc3c(c2)OCO3)C(c2ccccc2)NC(=O)N1 (stereo unspecified) | -6.6% | -2.7% | -23.2% | 2.06µM* | 1.3% | -3.2%
CC(=O)Nc1ccc(S(=O)(=O)N(C)c2ccc(OCC(=O)Nc3ccccc3C(C)=O)cc2)cc1 | u | 5.0% | -7.6% | u | -14.6% | 10.0%
COc1ccc(-c2noc(-c3ccc(Cl)cc3)n2)cc1 | u | 4.7% | 5.62µM* | u | 3.8% | -1.5%
CC(C)Oc1ccc(C(=O)Nc2cccc(S(=O)(=O)N3CCCC3)c2)cc1 | u | -4.8% | -1.7% | 23.1µM* | 9.9% | u
CCN1CCc2c(sc(NC(=O)c3ccc(S(=O)(=O)N4CCOCC4)cc3)c2C(=O)OC)C1 | 14.6µM* | -4.6% | 0.9% | -14.0% | -1.4% | u
Cc1ccc2nc3nc(NCC4CCCO4)c(C(=O)NC4CCCC4)cc3c(=O)n2c1 (stereo unspecified) | 2.59µM* | 2.1% | 1.1% | u | -7.6% | 15.0%
O=C(NCC1CCCO1)c1cccc2c1C(=O)c1ccc(N3CCC(Cc4ccccc4)CC3)cc1S2(=O)=O (stereo unspecified) | 3.66µM* | -12.8% | -12.7% | 2.59µM* | -2.3% | 2.5%
COc1ccc(NC(=O)CN(C)C(=O)c2ccccc2Sc2ncnc3sc(C)c(C)c23)cc1 | 4.1% | -7.2% | -8.8% | 16.4µM* | -13.2% | -6.1%
CCN1C(=O)CC(c2ccccc2)N(C2CCCC2)c2nc(Nc3ccc(C(=O)NC4CCN(C)CC4)cc3OC)ncc21 (stereo unspecified) | u | 5.6% | u | u | 2.9% | 11.7%
COc1ccc2c(C)c(C(=O)N3CCN(Cc4ccccc4)CC3)oc2c1 | 5.2% | u | -7.2% | u | -86.5% | 12.1%
Cc1cccc(C(=O)OCC(=O)N(CC(C)C)c2c(N)n(Cc3ccccc3)c(=O)[nH]c2=O)c1C | 9.3% | 1.0% | -0.5% | 1.1% | -2.8% | -1.4%
CSc1ccc(/C=C(\C(=O)O)c2ccc(S(=O)(=O)N3CCCC3)s2)cc1 | 8.1% | 11.1% | -1.3% | u | 7.8% | -18.5%
Oc1ccc(Nc2ccnc3cc(Cl)ccc23)cc1 | 17.3% | 39.8µM* | 15.5% | u | 5.8% | u
O=C1N[C@@H](c2ccccc2)COC(=O)[C@H](Cc2ccc(F)cc2)C/C=C\C[C@H]1CC(=O)N(CCO)Cc1ccccc1 | 3.8% | x | x | x | x | 4.2%[9.22 µM]
Oc1cccc(Nc2nc(NCC3CCCO3)c3ccccc3n2)c1 (stereo unspecified) | 14.6µM* | -12.2% | -24.3% | 20.6µM* | u | 6.5%
Cc1ccc2cc(C#N)c(N3CCCC3)nc2c1C | u | 9.7% | 2.7% | 17.3% | 4.3% | 11.2µM*
Cc1ccc(COc2ccccc2-c2cc(C(=O)N/N=C/c3cccnc3)[nH]n2)cc1 | 8.2µM* | -4.5% | -15.1% | 23.1µM* | -1.3% | 57.0%
Cc1nn(-c2ccccc2)c(C)c1NC(=O)COC(=O)c1cc(Br)ccc1O | 3.1% | 8.0% | -11.3% | -16.0% | 0.4% | 5.4%
COc1ccc(-c2nc(-c3ccc(C(=O)O)cc3)no2)cc1 | 7.8% | x | x | x | x | -20.1%
Cc1ccc(C(=O)Nc2ccc(N3CCN(S(C)(=O)=O)CC3)cc2)cc1C | u | -2.4% | -2.2% | -11.4% | 0.5% | 16.4µM*
C=CCSc1cc(C)nc2c(-c3ccc(Cl)cc3)c(C)nn12 | 20.6µM* | x | -2.3% | 0.2% | 1.3% | u
COc1ccc(S(=O)(=O)NCc2ccncc2)cc1NC(=O)c1ccccc1 | 29.5% | 34.6% | -0.8% | -23.3% | -6.5% | 12.3%
SMILES | MCF10A rereplic | AT treatment | ELG1 genotox | ELG1 repair inh | p53 reactivator | SW480 rereplic
CC1=C(/C=C/C(C)=C/C=C/C(C)=C/C(=O)Oc2c(C)c(C)c3c(c2C)CC[C@@](C)(CCC[C@H](C)CCC[C@H](C)CCCC(C)C)O3)C(C)(C)CCC1 | 13.6% | x | x | x | x | 5.7%
O=C(COc1ccc(Br)cc1Cl)NC(=S)N1CCc2ccccc21 | u | 3.3% | 13.3% | u | 18.5% | 1.3%
O=c1/c(=C\c2ccc3c(c2)OCO3)sc2n1CCCN=2 | 11.3% | 11.1% | 3.26µM* | u | 26.0% | 7.7%
COc1ccc(/C=C2\SC(=O)N(CCNC(=O)C3=COCCO3)C2=O)cc1 | 1.84µM* | 8.1% | 16.4µM* | u | u | 10.3µM*
Cc1cc(C)c(OCCOCCN2CCN(C)CC2)c(Cl)c1 | 5.8µM* | 4.1% | -3.5% | -3.3% | x | -33.8%
O=C(CC(Nc1ccccc1Cl)C(=O)OCC(=O)c1cccs1)c1ccccc1 (stereo unspecified) | 0.9% | -3.1% | u | u | u | -5.2%
Cc1ccc(-n2ccn(CC(=O)NCCc3ccccc3)c(=O)c2=O)cc1C | 2.2% | 6.1% | 2.6%[9.26 µM] | 0.0% | u | -26.2%
COC(=O)c1sccc1NC(=O)Nc1ccc(C)c(C)c1 | -32.5% | 6.3% | 2.31µM* | u | u | -14.9%
CC1=C(C(=O)OCc2ccc3c(c2)OCO3)C(c2ccc(O)c([N+](=O)[O-])c2)NC(=O)N1 (stereo unspecified) | 2.4% | 0.2% | -15.9% | 9.2µM* | -4.8% | -12.1%
O=C(NCCN1CCOCC1)c1ccc(Cl)c(S(=O)(=O)NCc2ccccc2)c1 | 14.3% | 10.2% | -0.3% | 0.3% | -4.5% | -9.0%
Nc1ccc(O)c(-c2nc3ccccc3s2)c1 | u | -1.3% | u | u | u | 2.5%
CCOc1ccc(NC(=O)c2cc3cc4ccc(OC)cc4nc3o2)cc1 | 11.6µM* | 0.9% | 6.7% | u | -0.5% | u
CCN(CC)CCCNC(=O)c1cc(-c2ccccc2)c(N2CCCCC2)s1 | 16.9% | -5.2% | -0.4% | 14.8% | 0.4% | 18.9%
COc1ccc(Cl)cc1NC(=O)CN(C)C(=O)C12CC3CC(CC(Cl)(C3)C1)C2 | 21.7% | -1.8% | -6.2% | 18.3µM* | -1.8% | 16.8%
COc1ccc2[nH]c3c4c(ccc3c2c1)C(=O)C=CC4=O | u | -11.3% | 4.6% | 16.4µM* | -13.2% | 3.26µM*
Cc1cc(=O)[nH]c(SCC(=O)NN(c2ccccc2)c2ccccc2)n1 | -2.5% | -1.9% | -1.4% | u | -2.9% | -3.7%
